The target in experiment [1] is Rap guanine nucleotide exchange factor 3 (Homo sapiens) (UniProt O95398). In words: Confirmatory qHTS for antagonist of cAMP-regulated guanine nucleotide exchange factor 3 (EPAC1) (AID 1645880). Also: nearly all actives have a fitted effect of over 55% in size. Also: potency is read from the fitted curve at half-maximal effect. The gist of the method: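 Released BODIPY-GDP fluoresces less than Rap1-bound BODIPY-GDP; the signal is followed at 480/540 nm at 5-min intervals over 30 min, after 5 min at room temperature. Reactions contain 100 nM EPAC1, 250 nM RAP1B-BODIPY-GDP and 50 uM GDP; results are normalized to ATA and DMSO.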
For orientation: Quantitative high-throughput screening tests each substance at several concentrations.

Experiment [2] shares this target. In words: Confirmatory qHTS for agonist of cAMP-regulated guanine nucleotide exchange factor 3 (EPAC1) (AID 1645881).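 Also: EPAC1 catalysed release of BODIPY-GDP from Rap1B seen as fluorescence loss; 100% = effect of cAMP agonist control; nearly all actives have a fitted effect of over 75% in size.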
Experiment [3] has as its target Rap guanine nucleotide exchange factor 4 (Homo sapiens) (UniProt Q8WZA2). In words: Confirmatory qHTS for agonist of cAMP-regulated guanine nucleotide exchange factor 4 (EPAC2) (AID 1645884).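 Also: nucleotide exchange releases bodipy-GDP from Rap1 and this lowers its fluorescence; % is scaled to controls: 0 for no effect and ±100 for the full control effect; nearly all actives have a fitted effect of over 65% in size.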
Experiment [4] has the same target. In words: Confirmatory qHTS for antagonist of cAMP-regulated guanine nucleotide exchange factor 4 (EPAC2) (AID 1645885). Also: nearly all actives have a fitted effect of over 25% in size. Also: potency is read from the fitted curve at half-maximal effect. As to activity change, negative = inhibition: % is scaled to controls: 0 for no effect and ±100 for the full control effect.
Experiment [5] concerns the target Rap guanine nucleotide exchange factor 3 (Homo sapiens) (UniProt O95398). In words: Counterscreen qHTS for antagonist of cAMP-regulated guanine nucleotide exchange factor 3 (EPAC1) (AID 1645888). Also: % of control where 0% means no effect. Put shortly:
(§1)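 Rap1B-BODIPY-GDP 250 nM + GDP 50 uM; cpds 7-pt, final 9.74 nM–152 uM (activator mode) or from 7.32 nM upwards (inhibitor mode); RT; FI 480/540 nm at 5 and 30 min, then ± cAMP, reread.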

Experiment [6] shares this target. In words: Counterscreen qHTS for agonist of cAMP-regulated guanine nucleotide exchange factor 3 (EPAC1) (AID 1645889). Also: % of control where 0% means no effect; nearly all actives have a fitted effect of over 40% in size. The gist of the method: as §1
For orientation: Counterscreens check selectivity or assay interference.

SMILES strings stand for the structures. Inconclusive results are not listed. A number with no mark means an inactive call. Active and inactive are the calls of the source. Calls follow the shape of the dose curve; as a rule, active = well fitted curve in the direction sought with a large enough effect; inconclusive = small, poorly fitted or top-dose-only effect, or another doubt; inactive = no such curve, though single readings can be large; an effect the other way counts as inactive or inconclusive.

Sequence of Rap guanine nucleotide exchange factor 4 (Homo sapiens) (Q8WZA2 whole entry, looked up): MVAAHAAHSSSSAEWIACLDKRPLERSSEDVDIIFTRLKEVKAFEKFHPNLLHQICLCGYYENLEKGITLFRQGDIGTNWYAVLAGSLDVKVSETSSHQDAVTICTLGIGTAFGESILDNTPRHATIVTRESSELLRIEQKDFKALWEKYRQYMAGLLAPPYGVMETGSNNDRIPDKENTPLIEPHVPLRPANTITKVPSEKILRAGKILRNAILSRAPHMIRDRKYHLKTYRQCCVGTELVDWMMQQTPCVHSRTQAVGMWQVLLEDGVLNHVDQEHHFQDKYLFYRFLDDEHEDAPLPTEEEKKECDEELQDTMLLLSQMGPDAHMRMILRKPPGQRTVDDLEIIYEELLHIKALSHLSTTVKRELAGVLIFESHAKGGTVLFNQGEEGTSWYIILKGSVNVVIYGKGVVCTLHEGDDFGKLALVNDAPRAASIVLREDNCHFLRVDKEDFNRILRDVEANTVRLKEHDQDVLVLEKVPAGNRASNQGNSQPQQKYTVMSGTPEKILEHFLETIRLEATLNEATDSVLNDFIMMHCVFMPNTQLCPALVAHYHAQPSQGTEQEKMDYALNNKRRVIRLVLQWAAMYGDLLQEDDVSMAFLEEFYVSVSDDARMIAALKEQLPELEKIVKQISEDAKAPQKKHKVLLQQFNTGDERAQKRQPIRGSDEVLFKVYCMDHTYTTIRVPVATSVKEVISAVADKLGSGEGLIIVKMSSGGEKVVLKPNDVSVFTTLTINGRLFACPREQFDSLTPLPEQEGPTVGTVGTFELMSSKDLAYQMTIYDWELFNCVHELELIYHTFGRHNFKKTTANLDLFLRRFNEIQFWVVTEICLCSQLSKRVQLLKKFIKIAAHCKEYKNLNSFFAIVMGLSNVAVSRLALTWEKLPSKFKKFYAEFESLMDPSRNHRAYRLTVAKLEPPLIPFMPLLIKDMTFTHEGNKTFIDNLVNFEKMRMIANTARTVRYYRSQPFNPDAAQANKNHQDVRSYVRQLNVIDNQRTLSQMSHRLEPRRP
Sequence of Rap guanine nucleotide exchange factor 3 (Homo sapiens) (O95398 whole entry, looked up): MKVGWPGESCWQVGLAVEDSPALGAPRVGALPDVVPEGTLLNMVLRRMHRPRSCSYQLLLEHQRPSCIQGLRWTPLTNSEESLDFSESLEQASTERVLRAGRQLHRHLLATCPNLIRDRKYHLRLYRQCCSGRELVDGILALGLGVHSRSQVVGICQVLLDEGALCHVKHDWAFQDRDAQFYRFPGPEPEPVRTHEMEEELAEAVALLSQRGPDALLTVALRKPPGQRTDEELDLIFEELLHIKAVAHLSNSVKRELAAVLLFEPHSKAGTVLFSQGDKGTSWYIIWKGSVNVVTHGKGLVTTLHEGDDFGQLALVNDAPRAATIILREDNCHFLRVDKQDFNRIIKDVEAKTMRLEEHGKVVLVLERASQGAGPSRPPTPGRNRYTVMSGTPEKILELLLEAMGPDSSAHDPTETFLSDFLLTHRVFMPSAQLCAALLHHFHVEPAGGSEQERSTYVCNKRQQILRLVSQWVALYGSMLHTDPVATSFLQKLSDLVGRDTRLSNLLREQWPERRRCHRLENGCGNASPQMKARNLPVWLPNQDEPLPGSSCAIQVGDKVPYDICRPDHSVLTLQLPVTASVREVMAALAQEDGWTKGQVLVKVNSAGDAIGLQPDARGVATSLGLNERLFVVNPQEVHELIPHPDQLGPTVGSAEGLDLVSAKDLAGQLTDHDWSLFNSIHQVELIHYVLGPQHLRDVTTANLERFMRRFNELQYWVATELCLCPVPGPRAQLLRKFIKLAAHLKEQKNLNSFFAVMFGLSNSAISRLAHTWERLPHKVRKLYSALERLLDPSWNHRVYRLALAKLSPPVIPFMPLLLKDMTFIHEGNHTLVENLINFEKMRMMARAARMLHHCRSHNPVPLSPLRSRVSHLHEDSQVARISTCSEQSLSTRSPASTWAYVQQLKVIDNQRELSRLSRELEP

As for `COC(=O)c1ccc(N2C(=O)CC(N3CCOCC3)C2=O)cc1` (stereo not given), the Potency entry in experiment [1], in experiment [2] and in experiment [4] was “inactive” each time. The activation in experiment [3] was 8.32% [at 17.1 µM, percent relative to cAMP agonist control]; in experiment [6], 10.6% [at 30.8 µM]. Besides, the activity change, negative = inhibition in experiment [5] was 6.34% [at 30.8 µM].

On to `O=C1NN(c2cccc(Br)c2)C(=O)/C1=C\c1ccccc1`, for which the Potency in experiment [1] is 33.8 µM (active). In addition, the Potency result in experiment [2], in experiment [3], in experiment [4], in experiment [5] and in experiment [6] was “inactive” throughout.

On to `CC1CCCCN1C(=O)COC(=O)c1cc([N+](=O)[O-])ccc1N1CCOCC1` (stereo not given), for which the Potency result in experiment [1], in experiment [2], in experiment [3], in experiment [4], in experiment [5] and in experiment [6] was “inactive” each time.

For the compound `COC(=O)c1cc2sc(Cl)cc2n1Cc1c(C)cc(C)cc1C`, the Potency result in experiment [1], in experiment [2], in experiment [3], in experiment [4], in experiment [5] and in experiment [6] was “inactive” each time.

For `CCOc1cc(/C=C2\C(=N)N3N=C(S(=O)(=O)CC)SC3=NC2=O)ccc1OC(=O)c1ccco1`, the Potency in experiment [1] was 30.1 µM (active). The Potency result in experiment [2], in experiment [3], in experiment [4], in experiment [5] and in experiment [6] was “inactive” throughout.

As to `COc1ccc(N2CCN(C(=O)COC(=O)COc3cc(C)cc(C)c3)CC2)cc1`, the Potency result in experiment [1], in experiment [2] and in experiment [4] was “inactive” in each case. The activation in experiment [3] was 0.676% [at 17.1 µM, percent relative to cAMP agonist control]; in experiment [6], -0.0753% [at 30.8 µM]. Further, the activity change, negative = inhibition in experiment [5] was -19.2% [at 30.8 µM].

In the case of `COc1ccc(N2CCN(C(=O)CSc3ncn[nH]3)CC2)cc1`, the Potency entry in experiment [1], in experiment [2], in experiment [3], in experiment [4], in experiment [5] and in experiment [6] was “inactive” in each case.

In the case of `COc1cccc(CC(=O)Nc2ccc(S(=O)(=O)Nc3nccs3)cc2)c1`, the Potency result in experiment [1], in experiment [2] and in experiment [4] was “inactive” throughout. Also, the activation in experiment [3] was -3.47% [at 17.1 µM, percent relative to cAMP agonist control]; in experiment [6] it was 9.39% [at 30.8 µM]. The activity change, negative = inhibition in experiment [5] is -17.8% [at 30.8 µM].

`O=C(N/N=C/C=C\c1ccco1)c1ccccn1`: the Potency in experiment [1] is 6.01 µM (active). Moreover, the Potency entry in experiment [2], in experiment [3], in experiment [4], in experiment [5] and in experiment [6] was “inactive” throughout.

`Cc1ccc2c(c1)C=CC(C#N)N2C(=O)c1ccccc1` (stereo not given): the Potency entry in experiment [1], in experiment [2], in experiment [3], in experiment [4], in experiment [5] and in experiment [6] was “inactive” each time.

`CCCCN1C(=O)C(C(=O)OCc2ccccc2)CC2=C1CCCC2=O` (stereo not given): the Potency result in experiment [1], in experiment [2], in experiment [3], in experiment [4], in experiment [5] and in experiment [6] was “inactive” throughout.

As for `Cc1cc(C(=O)COC(=O)C2COc3ccccc3O2)c(C)n1CC1CCCO1` (stereo not given), the Potency entry in experiment [1], in experiment [2], in experiment [3], in experiment [4], in experiment [5] and in experiment [6] was “inactive” each time.

For the compound `O=C(c1ccccc1)c1nn(-c2ccccc2)c(=O)cc1-c1ccccc1`, the Potency result in experiment [1], in experiment [2], in experiment [3], in experiment [4], in experiment [5] and in experiment [6] was “inactive” each time.

With `COc1cccc(/C=C2\SC(=S)N(C(Cc3ccccc3)C(=O)O)C2=O)c1` (stereo not given), the Potency in experiment [1] is 47.8 µM (active). Also, the Potency entry in experiment [2], in experiment [3], in experiment [4], in experiment [5] and in experiment [6] was “inactive” throughout.

`CC1(C(=O)NS(=O)(=O)c2ccc(Cl)s2)CCN1C(=O)C1(c2ccccc2)CCCC1` (stereo not given): the Potency in experiment [1] was 37.9 µM (active); in experiment [4], 8.49 µM (active). Moreover, the Potency entry in experiment [2], in experiment [3], in experiment [5] and in experiment [6] was “inactive” each time.

In the case of `CC(C)N(Cc1cn(C)nc1-c1cccc(Cl)c1)Cc1nccn1C`, the Potency result in experiment [1], in experiment [2] and in experiment [4] was “inactive” in each case. The activation in experiment [3] is 1.24% [at 17.1 µM, percent relative to cAMP agonist control]; in experiment [6] it was 15% [at 30.8 µM]. The activity change, negative = inhibition in experiment [5] is -5.68% [at 30.8 µM].

Turning to `Cc1cc(C)c2c(CN3CCCCC3)cc(=O)oc2c1`, the Potency entry in experiment [1], in experiment [2], in experiment [3], in experiment [4], in experiment [5] and in experiment [6] was “inactive” each time.

As for `CCC(=O)Nc1ccc(C(=O)NNC(=O)c2ccc([N+](=O)[O-])cc2)cc1`, the Potency result in experiment [1], in experiment [2], in experiment [3], in experiment [4], in experiment [5] and in experiment [6] was “inactive” in each case.

Consider `CC(NCc1cccn1C)c1ccccc1` (stereo not given), for which the Potency entry in experiment [1], in experiment [2], in experiment [3], in experiment [4], in experiment [5] and in experiment [6] was “inactive” throughout.

Consider `CC(C)OC(=O)c1c(-c2ccccc2)c(-c2ccccc2)nn(C)c1=O`, for which the Potency result in experiment [1], in experiment [2], in experiment [3], in experiment [4], in experiment [5] and in experiment [6] was “inactive” in each case.

Regarding `Cn1c(=O)c2nc(SCC(=O)Nc3ccc(Cl)c(Cl)c3)n(C)c2n(C)c1=O`, the Potency result in experiment [1], in experiment [2], in experiment [3], in experiment [5] and in experiment [6] was “inactive” each time. Besides, in experiment [4], the outcome was “inactive [at 12.7 µM]”.

On to `O=C(Cn1nnc2sc(-c3ccccc3)cc2c1=O)Nc1cccc(C(F)(F)F)c1`, for which the Potency result in experiment [1], in experiment [2], in experiment [3], in experiment [4], in experiment [5] and in experiment [6] was “inactive” each time.

For `O=c1c2sccc2nc(SCc2cc(=O)n3cc(Cl)ccc3n2)n1Cc1ccccn1`, the Potency result in experiment [1], in experiment [2], in experiment [3], in experiment [4], in experiment [5] and in experiment [6] was “inactive” each time.

As to `COc1cc(/C=C2\SC(=S)N(NS(=O)(=O)c3ccc(C)cc3)C2=O)cc(OC)c1OC`, the Potency in experiment [1] was 26.9 µM (active); in experiment [4], 33.8 µM (active). Moreover, the Potency entry in experiment [2], in experiment [3], in experiment [5] and in experiment [6] was “inactive” each time.

Take `O=C(c1ccc2c(c1)N(Cc1ccccc1)CCS2)N1CCCCC1`: the Potency result in experiment [1], in experiment [2], in experiment [3], in experiment [4], in experiment [5] and in experiment [6] was “inactive” throughout.

`Oc1ccc(/C=N/Nc2ncnc3c2ncn3Cc2ccccc2)cc1O`: in experiment [1], the Potency was 3.55 µM (active). For the same compound, the Potency entry in experiment [2] and in experiment [4] was “inactive” in each case. Also, the activation in experiment [3] is 4.96% [at 17.1 µM, percent relative to cAMP agonist control]; in experiment [6], 1.06% [at 30.8 µM]. Moreover, in experiment [5], the activity change, negative = inhibition was -13.7% [at 30.8 µM].

In the case of `O=C(O)c1ccc(N/N=C/c2ccc3c(c2)OCO3)cc1`, the Potency entry in experiment [1], in experiment [2], in experiment [3], in experiment [5] and in experiment [6] was “inactive” throughout. Also, in experiment [4], the Potency is 33.8 µM (active).

For the compound `CCN(CC)CCn1c2c(c(SCC(=O)NCc3ccccc3)nc1=O)CCCC2`, the Potency result in experiment [1], in experiment [2], in experiment [3], in experiment [4], in experiment [5] and in experiment [6] was “inactive” each time.

For the compound `COc1ccccc1NC(=O)C(C)OC(=O)COc1cccc2c1OC(C)(C)C2` (stereo not given), the Potency entry in experiment [1], in experiment [2] and in experiment [4] was “inactive” in each case. In addition, the activation in experiment [3] is 2.07% [at 17.1 µM, percent relative to cAMP agonist control]; in experiment [6] it was 7.64% [at 30.8 µM]. Further, the activity change, negative = inhibition in experiment [5] is -14.5% [at 30.8 µM].

Consider `C=CCSc1nc(-c2ccc(OC)cc2)c(C#N)c(=O)n1CC=C`, for which the Potency result in experiment [1], in experiment [2] and in experiment [4] was “inactive” throughout. Further, the activation is 1.63% [at 17.1 µM, percent relative to cAMP agonist control] in experiment [3] and -17.1% [at 30.8 µM] in experiment [6]. The activity change, negative = inhibition in experiment [5] is -30% [at 30.8 µM].

Take `CCN(CC)S(=O)(=O)c1cc(NC(=O)Cn2ncc(Cl)c(Cl)c2=O)ccc1C`: the Potency in experiment [1] was 39.8 µM (active). The Potency entry in experiment [2] and in experiment [4] was “inactive” in each case. Moreover, the activation in experiment [3] is -11.9% [at 17.1 µM, percent relative to cAMP agonist control]; in experiment [6], 5.37% [at 30.8 µM]. In addition, the activity change, negative = inhibition in experiment [5] was -2.1% [at 30.8 µM].

`Cc1cc2c(c(=O)o1)C(c1ccc([N+](=O)[O-])o1)C(C#N)=C(N)O2` (stereo not given): the Potency result in experiment [1], in experiment [2], in experiment [3], in experiment [4], in experiment [5] and in experiment [6] was “inactive” throughout.

As to `C=CCOc1ccc(/C=C2\SC(=S)N(NS(=O)(=O)c3ccccc3)C2=O)cc1`, the Potency is 47.8 µM (active) in experiment [1] and 42.6 µM (active) in experiment [4]. Moreover, the Potency result in experiment [2], in experiment [3], in experiment [5] and in experiment [6] was “inactive” each time.

In the case of `CC1=CC=CC2=NC(=O)CC(C)(C(=O)N(CC(=O)NC(C)C)C3CCCC3)N12` (stereo not given), the Potency result in experiment [1], in experiment [2] and in experiment [4] was “inactive” each time. Also, the activation in experiment [3] is 3.39% [at 17.1 µM, percent relative to cAMP agonist control]; in experiment [6] it was 26.5% [at 30.8 µM]. In addition, in experiment [5], the activity change, negative = inhibition was -13.5% [at 30.8 µM].

As to `O=C(Nc1cc(-c2ccccc2)sc1C(=O)O)c1cccc(F)c1`, the Potency in experiment [1] was 47.8 µM (active). Besides, the Potency entry in experiment [2], in experiment [3], in experiment [4], in experiment [5] and in experiment [6] was “inactive” throughout.

(Values after PubChem BioAssay (NCATS).)
